In PubChem BioAssay (NCI):
This is part of a sample that, as a whole, favours compounds with a hit. Of some 83,000 tested, about 20% had one in any assay.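 Plates (96-well) were seeded with cells, treated with compound at one concentration, and incubated for 48 hours before percent growth was determined.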 Active and inactive are the calls of the source. Rule for the calls: active = growth percent below 10; inactive = the rest.

Legend:
Assay in all cases: NCI-60 one-dose screen, 48 h (100 = growth as untreated, 0 = no growth, -100 = all killed)
Settings in all cases: 10 µM unless noted
T-47D breast = test system: T-47D breast
BT-549 breast = test system: BT-549 breast
MDA-MB-435 melanoma = test system: MDA-MB-435 melanoma
SW-620 colon = test system: SW-620 colon
MCF7 breast = test system: MCF7 breast
HCT-116 colon = test system: HCT-116 colon
HCC-2998 colon = test system: HCC-2998 colon
KM12 colon = test system: KM12 colon

Measured: growth

CCCn1c(N)c(C(=O)CNc2ccc(I)cc2)c(=O)[nH]c1=O
inactive: T-47D breast 94.9% | BT-549 breast 61.4% | MDA-MB-435 melanoma 51.1% | SW-620 colon 35.3% | MCF7 breast 57.1% | HCT-116 colon 32.3% | HCC-2998 colon 74.2% | KM12 colon 43.7%

O=C1C(=O)/C(=C/c2ccccc2)CCCCCC/C1=C/c1ccccc1
active: MDA-MB-435 melanoma -41.8% | SW-620 colon -19.1% | MCF7 breast 6.04% | HCT-116 colon -23.7% | HCC-2998 colon -22.3% | KM12 colon -23.6%
inactive: T-47D breast 47.6% | BT-549 breast 16.4%

CSc1nc(Nc2ccc(S(=O)(=O)Nc3ccon3)cc2)c(C#N)c(-c2ccc(Cl)cc2)n1
inactive: T-47D breast 97% | BT-549 breast 90.5% | MDA-MB-435 melanoma 97.9% | SW-620 colon 70.5% | MCF7 breast 94.3% | HCT-116 colon 65.8% | HCC-2998 colon 94.4% | KM12 colon 104%

CCOc1cc(/C=C/C(=O)CC(=O)/C=C/c2ccc(OC(=O)CNCCN(CC)CC)c(OCC)c2)ccc1OC(=O)CNCCN(CC)CC
active: BT-549 breast -77.2% | MDA-MB-435 melanoma -21.6% | SW-620 colon -58.1% | MCF7 breast 7.36% | HCT-116 colon -84.7% | HCC-2998 colon -71.2% | KM12 colon -60.2%
inactive: T-47D breast 36.9%

O=[N+]([O-])c1cc([N+](=O)[O-])c(N2CCCC2)cc1NN=C(c1ccc(O)cc1)c1ccc(O)cc1
inactive: BT-549 breast 86.6% | MDA-MB-435 melanoma 76.1% | SW-620 colon 107% | KM12 colon 85.7%
active: T-47D breast -7.05% | MCF7 breast 9.54% | HCT-116 colon 8% | HCC-2998 colon 4.45%

O=C(/C=C/c1c(-c2ccccc2)[nH]c2ccccc12)S(=O)(=O)c1ccccc1
inactive: T-47D breast 29.4% | BT-549 breast 87.9% | SW-620 colon 39.8% | MCF7 breast 43.3% | HCT-116 colon 46.1% | HCC-2998 colon 60.7% | KM12 colon 36.3%
active: MDA-MB-435 melanoma 9.36%

N=C1c2nc3n(c2C(=O)c2nc4n(c21)CCCCC4)CCCCC3
inactive: T-47D breast 116% | BT-549 breast 110% | MDA-MB-435 melanoma 111% | SW-620 colon 105% | MCF7 breast 94.5% | HCT-116 colon 107% | HCC-2998 colon 112% | KM12 colon 106%

Nc1nc(SCc2cccnc2)c2ncn(C3OC(CO)C(O)C3O)c2n1 (stereo not given)
inactive: T-47D breast 110% | BT-549 breast 98.1% | MDA-MB-435 melanoma 104% | SW-620 colon 97.9% | MCF7 breast 94.9% | HCT-116 colon 93.8% | HCC-2998 colon 96.6% | KM12 colon 98.4%

COc1cc(/C=C/C(=O)c2c(C)n([O-])c3ccccc3[n+]2=O)cc(OC)c1OC
inactive: T-47D breast 34.9% | BT-549 breast 27.3% | MDA-MB-435 melanoma 46.3% | SW-620 colon 43.7% | MCF7 breast 20.8% | HCT-116 colon 30.6% | HCC-2998 colon 60.5% | KM12 colon 61.2%

O=C1CSC(c2ccccc2Cl)N1c1nnc(Cn2nnc3ccccc32)o1 (stereo not given)
inactive: T-47D breast 50.5% | BT-549 breast 98.9% | MDA-MB-435 melanoma 93.4% | SW-620 colon 93.2% | MCF7 breast 86.8% | HCT-116 colon 60.1% | HCC-2998 colon 86.4% | KM12 colon 77.1%

c1ccc(COc2ccc(Nc3ncnc4c3cnn4-c3ccccc3)cc2)cc1
inactive: T-47D breast 100% | BT-549 breast 106% | MDA-MB-435 melanoma 90.1% | SW-620 colon 98.7% | MCF7 breast 101% | HCT-116 colon 106% | HCC-2998 colon 108% | KM12 colon 98.2%

CCN(CC)CCOCC[C@H]1CC[C@H]2[C@@H]3[C@H](C)Cc4cc(OS(N)(=O)=O)ccc4[C@H]3CC[C@]12C
active: T-47D breast -46.4% | BT-549 breast -53.4% | MDA-MB-435 melanoma -63.7% | SW-620 colon -77.5% | MCF7 breast -63.1% | HCT-116 colon -98.4% | HCC-2998 colon -92.7% | KM12 colon -80.8%

Cc1[nH]ccc2cc3nc4ccccc4c3cc12
inactive: T-47D breast 27.7% | BT-549 breast 60.3% | MDA-MB-435 melanoma 33.9% | SW-620 colon 22.1% | HCT-116 colon 22% | HCC-2998 colon 33.7% | KM12 colon 29%
active: MCF7 breast 7.1%

O=C1NC(=O)/C(=C/c2ccc(Cl)cc2Cl)N1
inactive: T-47D breast 90.9% | BT-549 breast 104% | MDA-MB-435 melanoma 116% | SW-620 colon 102% | MCF7 breast 95.3% | HCT-116 colon 114% | HCC-2998 colon 102% | KM12 colon 103%

Cc1nn(-c2ccccc2)c2nc(N)c(C3=NCCO3)nc12
inactive: T-47D breast 77.5% | BT-549 breast 92.6% | MDA-MB-435 melanoma 101% | SW-620 colon 92.6% | MCF7 breast 83.6% | HCT-116 colon 95.8% | HCC-2998 colon 101% | KM12 colon 104%
